Shown are actives, neighbours in structure and some others; about 1.2% of the full set was active somewhere.
TLR4-MyD88 BLA – inhibitors of human TLR4-MyD88 binding | O00206+Q99836 | AID 861 | HeLa CL3-4 TLR4/MyD88 BLA complementation, FRET ratio | inhibition, % at 8.4 µM | hit rate 0.18% among 200,000; in the data active means inhibition above about 25%;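 further: 0% = vehicle and 100% = reference inhibitor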
NOD2 RIPK2 PPI – NOD2-RIPK2 protein interaction inhibition. O43353. CHO BLA complementation NOD2-RIPK2, CCF4 ratio. inhibition, % at 4.98 µM. hit rate 0.38% among 360,000; in the data active means inhibition above about 21%;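 further: 0% = vehicle only and 100% = reference blocker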
ABHD5-PLIN5 inh – inhibitors of human ABHD5-perilipin-5 interaction. Q00G26+Q8WTS1. Split G. princeps luciferase complementation, luminescence, 4 h. inhibition, % at 4 µM. hit rate 0.78% among 360,000. AID 602281;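 active means inhibition above the mean inhibition across every tested compound plus 3 SD, cut at about 22% in these data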;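 further: 0% = DMSO only wells and the 100% control is not disclosed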
TLR9-MyD88 inh – blocks human TLR9 binding to MyD88; Q9NR96+Q99836; CHO BLA complementation TLR9-MyD88, CCF4 FRET ratio; inhibition, % at 4.98 µM; hit rate 0.21% among 340,000;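 active means inhibition above the mean over all tested compounds plus 3 SD, cut at about 21% in these data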;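 further: 0% = DMSO only wells and 100% = clavulanate BLA inhibitor control wells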
ABHD5 PLIN5 conf – ABHD5-PLIN5 interaction inhibition, confirmed. inhibition, % at 4 µM. biochemical ABHD5-PLIN5 interaction, luminescence. AID 651612. hit rate 67% among 2,200. shares compounds with ABHD5-PLIN5 inh; in the data active means inhibition above about 23%;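 further: 0% = DMSO vehicle wells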
HNF4 split-luc – counter-screen for ABHD5-PLIN5 inhibitors: HNF4 split-luciferase. shares compounds with ABHD5-PLIN5 inh. hit rate 77% among 2,200. HNF4 dimerization, luminescence, biochemical. inhibition, % at 4 µM;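 active means mean inhibition across replicate wells exceeding the computed hit threshold, cut at about 13% in these data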;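 further: light from luciferase halves that rejoin when HNF4 fusion proteins dimerize; 0% = DMSO only wells and the 100% control is not given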
* marks the source's active call; other numbers are inactive results; . = not tested or not shown; ! = repeats disagree.

SMILES	TLR4-MyD88 BLA	NOD2 RIPK2 PPI	ABHD5-PLIN5 inh	TLR9-MyD88 inh	ABHD5 PLIN5 conf	HNF4 split-luc
Cc1ccc(SC2=C(Sc3ccc(C)cc3)C(=O)c3ccccc3C2=O)cc1	.	7	25*	-2	63*	12*
CCC(CC)C(=O)Nc1cccc(C(=O)NCc2ccco2)c1	-8	0	25*	1	25*	31*
CCN(CC(=O)Nc1cc(Cl)ccc1C)C(=O)c1ccc2c(c1)NC(=O)C(C)S2 (stereo not drawn)	.	11	0	-3	.	.
CC1(c2ccccc2)NC(=O)N(CC(=O)Nc2ccc(N3CCOCC3)cc2N2CCOCC2)C1=O (stereo not drawn)	.	-12	-3	-1	.	.
COc1cc(N)c(Cl)cc1C(=O)OCC(=O)NCC1CCCCC1	.	1	3	9	.	.
COc1ccc(OC(=O)N2C/C(=C/c3ccccc3)C(=O)/C(=C\c3ccccc3)C2)cc1	.	-1	75*	-2	104*	107*
Cc1cc(C)c2nc(-c3ccccn3)cc(C(=O)NCc3cc(C)n(C)n3)c2c1	-2	-5	-2	-7	.	.
O=S(=O)(O)c1cc(Cl)cc(N=Nc2ccc(O)cc2O)c1O	.	1	4	8	.	.
CN1CCN(c2nc(-c3ccc(Cl)cc3)nc3ccccc23)CC1	.	-1	14	7	.	.
CC(=C/C(=O)O)/C=C/c1ccco1	4	4	25*	-4	10	17*
CCCCC1(CO)C(=O)N(c2ccccc2)N(c2ccccc2)C1=O	.	-4	-1	5	.	.
Cc1ccccc1S(=O)Cc1ccc(C(=O)N2CCN(C3CCCCC3)CC2)o1 (stereo not drawn)	.	0	3	2	.	.
CC1OC(C2CCCCC2)Cc2[nH]c(=S)[nH]c(=O)c21 (stereo not drawn)	.	-16	-2	.	.	.
CC(C)(C)NC(=O)C(c1ccncc1)n1c(=O)c(-c2ccco2)nc2ccccc21 (stereo not drawn)	.	-16	48*	.	44*	14*
Cc1sc(C(C2C(=O)CC(C)(C)CC2=O)C2C(=O)CC(C)(C)CC2=O)cc1[N+](=O)[O-]	11	8	56*	9	92*	89*
COc1cccc(-c2nnc(SCC(=O)NCc3ccc4c(c3)OCO4)n2Cc2ccco2)c1	-3	-20	28*	5	6	10
Cc1cc(C)nc(S/C=C/C(=O)c2ccccc2F)n1	.	10	48*	6	96*	100*
Cc1ccnc(NC(=O)CCC(=O)N(CC(=O)NC2CCCCC2)C2CCCC2)c1	.	-7	-1	2	.	.
CC(=O)Nc1cccc(-c2ccnc3c2CC(C)(C(=O)NCCC(F)(F)F)O3)c1 (stereo not drawn)	.	1	6	.	.	.
O=C(OCC(=O)N1CCN(C(=O)c2ccco2)CC1)c1cccc(F)c1	.	-3	2	1	.	.
Cc1cccc(C)c1NC(=O)C(c1ccc(C#N)cc1)n1c(=O)c(-c2ccco2)nc2ccccc21 (stereo not drawn)	.	-12	50*	.	63*	8
CCCCOc1ccc2ccccc2c1C=O	-13	5	4	11	.	.
COc1ccc(C(C(=O)Nc2c(C)cccc2C)n2c(=O)c(-c3ccco3)nc3ccccc32)cc1 (stereo not drawn)	.	8	81*	.	98*	48*
COc1ccccc1N=NNc1ccc(S(=O)(=O)NC(C)=O)cc1	.	4	-16	.	.	.
O=C(COC(=O)C1CC(=O)N(Cc2ccco2)C1)Nc1nc(-c2ccc(F)cc2)cs1 (stereo not drawn)	.	6	10	-16	.	.
SMILES	TLR4-MyD88 BLA	NOD2 RIPK2 PPI	ABHD5-PLIN5 inh	TLR9-MyD88 inh	ABHD5 PLIN5 conf	HNF4 split-luc
O=c1[nH]c(/C=C\c2ccccc2F)nc(O)c1[N+](=O)[O-]	.	-8	33*	2	55*	43*
CC(C)NC(=O)c1sc2nc(-c3cccs3)cc(-c3cccs3)c2c1N	5	.	.	.	.	.
CCOc1ccc(C(=O)NCC(=O)OC(C)C(=O)NCc2ccco2)cc1OCC (stereo not drawn)	-7	-7	5	3	.	.
COc1ccc(-c2ccc(CCC(=O)O)o2)cc1	-12	-8	60*	8	14	64*
Cc1cc(NC(=O)c2ccccc2C)ccc1NC(=O)c1ccccc1Cl	.	6	-3	-6	.	.
O=C(NC1(O)C(=O)c2ccccc2C1=O)c1ccc(C(F)(F)F)cc1	.	-11	28*	.	54*	64*
N#Cc1cccnc1N1CCN(C(c2ccnc3ccccc23)c2nnnn2-c2ccc3c(c2)OCCO3)CC1 (stereo not drawn)	.	-13	10	.	.	.
C[C@H](CO)N1C[C@H](C)[C@@H](CN(C)S(=O)(=O)c2ccccc2)Oc2c(NC(=O)Nc3ccc4c(c3)OCO4)cccc2C1=O	.	3	-4	-4	.	.
COc1ccc(NC(=S)N(CCCN2CCOCC2)Cc2cn(C)c3ccccc23)cc1	-10	5	-2	-11	.	.
N#Cc1c(Nc2ccccc2Cl)s[nH]c1=O	.	-4	25*	-11	44*	103*
O=C(CN1C(=O)S/C(=C\C=C\c2ccccc2)C1=O)Nc1ccc(O)cc1	-2	1	30*	-7	12	3
Cc1ccc2nc3cc([N+](=O)[O-])cc([N+](=O)[O-])c3cc2c1	9	-5	39*	-6	89*	47*
O=C(/C=C/c1cccs1)c1ccc(NC(=O)c2ccccc2F)cc1	-7	-10	8	-14	.	.
N#Cc1ccc(/C=C/C(=O)c2ccco2)cc1	8	8	63*	-4	93*	95*
CC(C)N1C/C(=C/c2cccnc2)C(=O)/C(=C/c2cccnc2)C1	-12	0	41*	-2	86*	67*
O=C(Oc1ccc(=O)[nH]n1)c1ccccc1	.	-13	3	-2	.	.
COc1cccc(C2=CC(c3ccc(C)cc3)n3ncnc3N2)c1 (stereo not drawn)	15	.	.	.	.	.
O=C(/C=C/c1ccccc1O)c1ccco1	.	4	61*	10	83*	78*
O=C(NCCCO)c1ccc2nc(-c3ccco3)c(-c3ccco3)nc2c1	-6	-7	25*	-1	67*	68*
CCc1ccc(/C=C2\Oc3c(ccc(O)c3CN3CCN(C)CC3)C2=O)cc1	.	15	8	0	.	.
CC(=O)c1ccc(N(CC(=O)NC2CCCCC2)C(=O)CNC(=O)c2cccs2)cc1	.	-1	-1	-5	.	.
COc1ccc(NC(=O)CCc2nnc3ccc(NCc4ccco4)nn23)cc1OC	.	-1	34*	-4	12	13*
CN(C)CCN(Cc1ccco1)c1ccccn1	.	-7	46*	-4	35*	0
COc1ccccc1C=CC(=O)C=Cc1ccccc1OC	.	-7	32*	-12	72*	45*
O=C(/C=C/c1cccnc1)c1ccc([N+](=O)[O-])cc1	.	-3	57*	3	89*	94*

Screening data deposited in PubChem by The Scripps Research Institute Molecular Screening Center.
